Screening data as filed in PubChem BioAssay.
CHOP inhibitor: inhibitors of CHOP promoter induction, primary screen, cell-based, unfolded protein response, luciferase reporter; CHO-K1 CHOP-promoter luciferase, tunicamycin-induced, 15-18 h; inhibition, % at 10 µM; AID 2732, 2010; 220,000 compounds, 3.8% hits;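 active = compounds that reduced the stress-induced luciferase reporter signal by more than about 70% of percent inhibition, limit read from the data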;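 also: 0% = tunicamycin plus vehicle and 100% = wells without tunicamycin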
WT yeast gro inh: growth inhibition of WT strain, primary screen, mitochondrial fusion inhibitor project, WT and mutant strains, chemical genetic | mitochondrial fusion phenotypic screen | inhibition, % at 10 µM | 190,000 compounds, 2.1% hits | AID 1362, 2008; in the data active = inhibition above about 58%; tested in S. cerevisiae
RAM network inh: inhibitors of the yeast RAM network, primary screen, dse1pr::URA3 reporter, 5-FOA selection. S. cerevisiae dse1pr::URA3 reporter, 5-FOA growth OD615, 2 d; analog-sensitive cbk1-as2 kinase mutant strain. inhibition, % at 50 µM. 190,000 compounds, 1.8% hits. AID 868, 2007;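 active = inhibition above a set limit, 3 SD over mean compound inhibition, cut at about 8.4% in these data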;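 also: 0% = DMSO-only wells with no growth and 100% = 10 µM 1-NA-PP1 full growth; inhibition rescues growth on 5-FOA so higher OD means more RAM inhibition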
Lmaj promast: Leishmania major promastigote growth inhibition, primary screen. 200,000 compounds, 9% hits. AID 1063, 2008. Leishmania major promastigotes, resazurin fluorescence viability. inhibition, % at 10 µM; in the data active = inhibition above about 50%;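 also: promastigotes grown with compound for 44 hours at 28 °C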
The depositor's hits bear a star; / = no result shown. A selection: hits, their analogues and other compounds. The true share with any hit is near 13%.

SMILES | CHOP inhibitor | WT yeast gro inh | RAM network inh | Lmaj promast
CCOC(=O)c1[nH]c2ccc(OC)cc2c1NC(=O)CN1CCC2(CC1)OCCO2 | 14 | 9 | 2 | -5
COc1ccc(OC)c(Cc2nnc(CCC(=O)NCc3nc4ccccc4s3)o2)c1 | -30 | -6 | 3 | -3
COc1ccccc1C(=O)NCC(=O)N/N=C/c1cccc(Cl)c1 | 0 | 1 | 3 | 18
O=C(NCC1(c2ccccc2)CCCC1)c1ccc(Br)cc1 | 74* | 15 | 1 | -1
CC(NC(=O)CNC(=S)N(Cc1cccs1)C1CCCC1)c1ccccc1 (centres undefined) | 12 | 24 | 3 | 35
CN(c1cccc(NC(=O)CN(c2cccc(Cl)c2)S(=O)(=O)c2ccccc2)c1)S(C)(=O)=O | 1 | 0 | 6 | 22
CC(=O)Nc1nc(CCN2C(=O)c3ccccc3C2=O)cs1 | 9 | -4 | 2 | -5
CCOC(=O)c1[nH]c2ccc(OC)cc2c1NC(=O)C(C)N1CCC2(CC1)OCCO2 (centres undefined) | 25 | 67* | 1 | 13
Cc1cn2c(nc(=O)c3cccnc32)s1 | 21 | 3 | 1 | 1
Cc1ccc2c(CN3CCN(S(=O)(=O)/C=C/c4ccccc4)CC3)cc(=O)oc2c1 | 23 | 3 | 1 | 22
Cn1ccnc1SCC(=O)c1ccc([N+](=O)[O-])cc1 | 31 | 2 | 0 | 14
CCCC(=O)N1CCN(c2ccc(NC(=O)c3ccc([N+](=O)[O-])o3)cc2Cl)CC1 | -62 | 86* | -3 | 101*
CCOC(=O)C1=C(C)NC(C)=C(C(=O)OCC)C1C(=O)OCC(=O)c1ccc2c(c1)OCCO2 | -25 | -25 | 1 | 65*
CC1(c2ccc3noc(-c4cccc(F)c4)c3c2)OCCO1 | 38 | -23 | 1 | -13
CC(C)(C)n1nnnc1C(c1cccnc1)N1CCN(C2CCCCC2)CC1 (centres undefined) | 25 | 3 | 0 | 7
CCc1ccc(OCC(=O)N/N=C(\C)c2ccccc2OC(F)F)cc1 | 54 | -4 | 1 | -4
COc1cccc(CNC(=O)C2CCC(CNc3nc(=S)[nH]c4ccccc34)CC2)c1 (centres undefined) | 70 | -5 | 3 | -1
O=C(NC1CCCCC1)C(c1ccc(F)cc1)N(Cc1cccs1)C(=O)CN1C(=O)c2ccccc2S1(=O)=O (centres undefined) | 91* | -3 | 4 | 29
COc1ccc(-c2cc(C(=O)N3CCN(c4ncccn4)CC3)c3ccccc3n2)c(OC)c1 | 4 | 59* | 1 | 19
Cc1cc(N/N=C/c2ccncc2)nc2ccccc12 | 4 | 26 | 2 | 73*
CCc1ccc(-c2nc(CN3CCC(C(=O)NCc4ccccc4OC)CC3)c(C)o2)cc1 | 79* | 22 | 2 | 42
CCN(CC)S(=O)(=O)c1ccc(OC)c(NC(=O)c2cccs2)c1 | -9 | 1 | 6 | 8
Nc1ccc(S(=O)(=O)NNC(=O)C(=O)NNc2ccccc2)cc1 | 11 | 49 | 0 | 87*
CCOC(=O)N1CCC(NCCNC(=O)c2ccccc2Cl)CC1 | 0 | -9 | -1 | 84*
CCOC(=O)Cn1c(C)[n+](CC(=O)c2ccccc2)c2ccccc21 | -3 | / | / | /
SMILES | CHOP inhibitor | WT yeast gro inh | RAM network inh | Lmaj promast
COc1ccc(-c2csc3ncn(CC(=O)N4CCOCC4)c(=O)c23)cc1 | 9 | 0 | -1 | -4
Brc1ccc(CSc2nnc(-c3ccccn3)n2Cc2ccco2)cc1 | 47 | 18 | 2 | 10
CCOC(=O)N1CCC(N2CCN(S(=O)(=O)c3ccc4ccccc4c3)CC2)CC1 | 56 | 21 | 0 | 98*
O=C(O)c1ccc2c(c1)C(=O)N(c1cccc(S(=O)(=O)Nc3cccc(C(F)(F)F)c3)c1)C2=O | -6 | -6 | 0 | -11
O=C(CCS(=O)(=O)Cc1ccc(Cl)cc1)NCCCN1CCOCC1 | 13 | 11 | 0 | 89*
COc1ccc(S(=O)(=O)n2nc(OC(=O)C3CCCCC3)cc2N)cc1 | 74* | 0 | 3 | 1
CCOc1nc(NC(=O)NS(=O)(=O)c2cccc(Cl)c2)nc(-c2ccccc2)n1 | -15 | -10 | 0 | 19
O=C1CN(C(=O)c2ccc(Br)o2)C(c2ccc(F)cc2)c2cc(Cl)ccc2N1 (centres undefined) | 69 | 11 | 3 | 94*
CCCCOc1ccc(-c2cc(C(F)(F)F)c(C#N)c(SCC(=O)O)n2)cc1 | 35 | -17 | 8.4* | -6
Cc1ccccc1N1CCN(C(=O)c2ccccc2NC(=O)c2ccccc2C(=O)O)CC1 | -4 | -9 | -1 | -1
CCN(C(=S)Nc1cc(S(=O)(=O)N2CCOCC2)ccc1Cl)c1cccc2ccccc12 | 10 | 11 | 2 | 65*
CCCC(=O)Nc1nnc(SCC)s1 | -12 | -9 | 0 | 70*
COc1cccc(CC2(CO)CCN(Cc3ccc4cccc(F)c4n3)CC2)c1 | 16 | -7 | 2 | 80*
O=C(/C=C/c1cn(CC(O)CN2CCCCCC2)c2ccccc12)c1cccs1 (centres undefined) | -10 | 26 | 1 | 100*
CC(C)CC(=O)Nc1cccc(NC(=O)CC(C)C)n1 | 24 | -7 | 1 | 52*
CCC(=O)c1c(NC(CC)CO)cc(C)oc1=O (centres undefined) | 12 | 7 | 4 | -4
Cc1nn(Cc2cccc(C(=O)NC34CC5CC(CC(C5)C3)C4)c2)c(C)c1Br | 7 | 57 | 4 | 54*
Cc1c(NC2(C#N)CCCCC2)c(=O)n(-c2ccccc2)n1C | 11 | -16 | 3 | -4
CCOC(=O)N1CCC(NS(=O)(=O)c2ccc3c(c2)OCC(=O)N3)CC1 | 10 | 2 | 0 | -7
COc1cccc(-c2nnc(SC(C(=O)c3c[nH]c4ccccc34)c3ccccc3)n2C)c1 (centres undefined) | 60 | 4 | 6 | 98*
CCC(C)n1cnc2c(c1=O)c1nc3ccccc3nc1n2Cc1ccc2c(c1)OCO2 (centres undefined) | 30 | 35 | 10* | 24
COc1ccc(NC(=O)Cn2cnc3sc(C)c(S(=O)(=O)N4CCN(C)CC4)c3c2=O)cc1OC | -11 | -4 | 4 | 3
O=C(CNC(=S)N(Cc1ccccc1)Cc1ccccc1F)NCc1ccccc1 | 47 | 75* | 7 | 22
COc1cccc(CNC(=O)Cn2ncc3c(=O)oc4ccccc4c32)c1 | -5 | / | / | /
Cc1ccc2cc(C(c3nnnn3C3CCCC3)N3CCOCC3)c(=O)[nH]c2c1C (centres undefined) | 28 | 0 | 3 | 9
SMILES | CHOP inhibitor | WT yeast gro inh | RAM network inh | Lmaj promast
Cc1ccc(CNc2ccc(S(=O)(=O)N3CCOCC3)cc2[N+](=O)[O-])cc1 | 24 | 7 | 6 | -5
O=S(=O)(Cc1cc(NCc2ccccc2)nc(-c2ccccn2)n1)c1ccccc1 | -11 | 3 | 1 | 21
C=CCCCCCCCCc1nc(SCC(=O)O)n[nH]1 | 3 | / | / | /
Cc1cccc(NC(=O)c2oc(=O)c3ccccc3c2-c2ccccc2)c1C | 21 | -5 | 2 | 80*
CC(=O)c1cnn(-c2ccccc2)c1C | 20 | -54 | 0 | -8
CCC1=NN2C(=N)/C(=C\c3cccn3-c3ccc(OC)cc3)C(=O)N=C2S1 | 10 | 34 | 3 | -13
CCOC(=O)/C(N=Nc1ccc(F)cc1)=C(/O)c1ccc([N+](=O)[O-])cc1 | 32 | -2 | 2 | -5
